Screen size: about 1,300 compounds; about 420 (32%) were called active. Not shown: some 32% with an inconclusive outcome. The list shows a part of the results. Unmarked numbers belong to inactive results. Calls come from the whole dose curve; as a rule, active = well fitted inhibition curve with a large enough effect; inconclusive = small, poorly fitted or top-dose-only effect; inactive = no such curve, though single readings can be large or run the other way.
These compounds were tested against C-terminal-binding protein 1 (Homo sapiens) (UniProt Q13363) (assay: qHTS for Inhibitors of the Phosphatase Activity of Eya2: Carboxyl-terminal binding protein (CtBP) Counterscreen for Cherry-picked Compounds). Conditions: purified protein-protein binding, AlphaScreen, 3 h; series mostly up to 46.1 µM; activity change, negative = inhibition: at the top concentration.
Procedure, shortened: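 AlphaScreen using 25 nM GST-E1A with 25 nM CtBP-6xHIS; compounds at 2.5 nM–46 uM final, 2 h at room temperature, then donor/acceptor beads (20 ug/mL) for 1 h in the dark. Signal normalized to E1A peptide inhibitor (maximum inhibition) and DMSO.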
% is set by controls: 0 for no effect and ±100 for the full control effect; potency is the fitted concentration of half-maximal effect.
Note: nearly all actives have a fitted effect of over 65% in size.

| SMILES | Potency | activity change, negative = inhibition |
| --- | --- | --- |
| CCC(C)c1ccc2oc(-c3ccc(NC(=O)c4ncn[nH]4)cc3)nc2c1 (stereo unspecified) | 13.5 µM (active) |  |
| Cc1cc(Nc2ccccc2C(=O)O)n(-c2cccc(Cl)c2)n1 | 7.57 µM (active) |  |
| COc1ccc2oc(C(=O)Nc3cccc(S(=O)(=O)N4CCOCC4)c3)c(C)c2c1 |  | 2.02% |
| O=C(NCCCNC1CCCCC1)c1ccc(/C=N/O)nc1 | 13.5 µM (active) |  |
| COc1ccc(S(=O)(=O)N2CCC3CC2c2cc(N4CCOCC4)ccc23)cc1 (stereo unspecified) |  | 53.4% |
| O=S(=O)(c1ccccc1)[C@@]1(c2ccccc2)C[C@@H]2ON=C(c3cccc(-c4ccccc4)c3)[C@@H]2C1 |  | -6.8% |
| CCc1cc2c(=O)[nH]c(-c3ccccn3)nc2s1 | 1.9 µM (active) |  |
| CC1=CC(C)(C)n2c(O)c(C3=NC(=S)NC3=O)c3cc(OC(=O)c4cccc5ccccc45)cc1c32 |  | -29.4% |
| COc1cc(OC)c(OC)cc1/C=C1\C=Cc2ccccc21 | 12 µM (active) |  |
| O=C(/C=C/c1ccc(O)c(O)c1)OC(Cc1ccc(O)c(O)c1)C(=O)O (stereo unspecified) |  | -4.19% |
| O=C(COC(=O)c1cc(S(=O)(=O)N2CCOCC2)ccc1O)Nc1ccc2c(c1)OCO2 |  | -29.9% |
| CCOc1ccccc1C(=O)OCC(=O)Nc1nnc(-c2ccccc2)o1 | 13.5 µM (active) |  |
| O=C(Oc1ccc(=O)n(-c2ccccc2)n1)c1ccc(F)cc1 |  | 7.08% |
| COc1ccc(C(=O)Nc2nnc(-c3ccccc3)o2)cc1OC | 19 µM (active) |  |
| Cc1ccc(S(=O)(=O)NN2C(=O)/C(=C/c3cccc(F)c3)SC2=S)cc1 |  | -16.6% |
| COc1cccc(C2c3[nH]c4ccccc4c3CCN2Cc2cnn(C)c2)c1 (stereo unspecified) |  | -26.5% |
| c1ccc(CSc2ccc3nnc(-c4ccccn4)n3n2)cc1 | 13.5 µM (active) |  |
| CC1CCC(=NNc2ccc(C(F)(F)F)cc2[N+](=O)[O-])CC1 (stereo unspecified) | 8.49 µM (active) |  |
| C=CCn1cccc(C(=O)Nc2ccc(N(C)C)cc2)c1=O |  | -23.2% |
| COc1ccc(Br)cc1CNC(=O)c1ccc2c(c1)N(C)CCS2 |  | -24.5% |
| COc1cnc(-c2ccccn2)nc1Oc1ccc(C(C)(C)C)cc1 | 3.38 µM (active) |  |
| CSc1nnc2c(n1)OC(C)=Nc1ccccc1-2 | 12 µM (active) |  |
| Cc1cc(Nc2ccc([N+](=O)[O-])cc2)c2ccccc2n1 |  | -2.71% |
| Oc1c(Br)cc(Br)cc1CNc1cccc2cccnc12 | 5.36 µM (active) |  |
| CN(C)c1ccc(/C=C2\C=Cc3ccccc32)cc1[N+](=O)[O-] | 7.57 µM (active) |  |
| O=C(/C=C\c1ccccc1)Oc1cccc2cccnc12 | 3.38 µM (active) |  |

Source: PubChem BioAssay AID720541 (National Center for Advancing Translational Sciences (NCATS), 2013)
